# Residue numbers refer to the chain shown, from its start.
# What was measured:
# Assay in all cases: PBM; 200 nM protein, PBS
# Conditions in all cases: dsDNA, one strand shown
# [1] = molecular target: HOXB4 (Homo sapiens, UniProt P17483 148-234)
# [2] = molecular target: T1, SIX6 (Homo sapiens, UniProt O95475 114-200, L167I)
# T1 sequence: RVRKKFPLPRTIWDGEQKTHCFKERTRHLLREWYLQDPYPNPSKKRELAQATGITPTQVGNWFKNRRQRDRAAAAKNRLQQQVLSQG
# [3] = molecular target: T2, SIX6 (Homo sapiens, UniProt O95475 114-200, L143V)
# T2 sequence: T1 sequence with L30V, I54L
# [4] = molecular target: T3, SIX6 (Homo sapiens, UniProt O95475 114-200, H141N)
# T3 sequence: T1 sequence with H28N, I54L
# [5] = molecular target: T4, SIX6 (Homo sapiens, UniProt O95475 114-200, T165P)
# T4 sequence: T1 sequence with T52P, I54L
# [6] = molecular target: T5, SIX6 (Homo sapiens, UniProt O95475 114-200, L167M)
# T5 sequence: T1 sequence with I54M
# [7] = molecular target: T6, SIX6 (Homo sapiens, UniProt O95475 114-200, L143M)
# T6 sequence: T1 sequence with L30M, I54L
# [8] = molecular target: T7, SIX6 (Homo sapiens, UniProt O95475 114-200, L143I)
# T7 sequence: T1 sequence with L30I, I54L
# [9] = molecular target: T8, SIX6 (Homo sapiens, UniProt O95475 114-200, T165G)
# T8 sequence: T1 sequence with T52G, I54L
# [10] = molecular target: T9, SIX6 (Homo sapiens, UniProt O95475 114-200, T139Q)
# T9 sequence: T1 sequence with T26Q, I54L
# [11] = molecular target: HOXB4 (Homo sapiens, UniProt P17483 148-234, V174I)
# [12] = molecular target: HOXD13 (Homo sapiens, UniProt P35453 263-343, T313R)
# [13] = molecular target: T10, SIX6 (Homo sapiens, UniProt O95475 114-200, T165A)
# T10 sequence: T1 sequence with T52A, I54L
# [14] = molecular target: HOXD13 (Homo sapiens, UniProt P35453 263-343)
# [15] = molecular target: T11, SIX6 (Homo sapiens, UniProt O95475 114-200, L167V)
# T11 sequence: T1 sequence with I54V
# [16] = molecular target: T12, SIX6 (Homo sapiens, UniProt O95475 114-200)
# T12 sequence: T1 sequence with I54L
# [17] = molecular target: T13, SIX6 (Homo sapiens, UniProt O95475 114-200, T165I)
# T13 sequence: T1 sequence with T52I, I54L
# [18] = molecular target: HOXD13 (Homo sapiens, UniProt P35453 263-343, T313A)
# [19] = molecular target: HOXB9 (Homo sapiens, UniProt P17482 171-250, T197M)
# [20] = molecular target: HOXB9 (Homo sapiens, UniProt P17482 171-250)
# [21] = molecular target: HOXB9 (Homo sapiens, UniProt P17482 171-250, R186Q)
# [22] = molecular target: T14, VENTX (Homo sapiens, UniProt O95231 78-163, R121Q)
# T14 sequence: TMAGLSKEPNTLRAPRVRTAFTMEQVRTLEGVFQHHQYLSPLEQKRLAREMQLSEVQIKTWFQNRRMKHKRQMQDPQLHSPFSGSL
# [23] = molecular target: HOXA4 (Homo sapiens, UniProt Q00056 201-287, W262R)
# [24] = molecular target: T15, VENTX (Homo sapiens, UniProt O95231 78-163)
# T15 sequence: T14 sequence with Q44R
# [25] = molecular target: T16, VENTX (Homo sapiens, UniProt O95231 78-163, Y115F)
# T16 sequence: T14 sequence with Y38F, Q44R
# [26] = molecular target: HOXA2 (Homo sapiens, UniProt O43364 129-215, R185T)
# [27] = molecular target: HOXA4 (Homo sapiens, UniProt Q00056 201-287, R217L)
# [28] = molecular target: HOXA2 (Homo sapiens, UniProt O43364 129-215, R185K)
# [29] = molecular target: HOXA4 (Homo sapiens, UniProt Q00056 201-287)
# [30] = molecular target: VAX1 (Homo sapiens, UniProt Q5SQQ9 86-172)
# [31] = molecular target: VAX1 (Homo sapiens, UniProt Q5SQQ9 86-172, T142I)
# [32] = molecular target: HOXA2 (Homo sapiens, UniProt O43364 129-215, Y150S)
# [33] = molecular target: HOXA4 (Homo sapiens, UniProt Q00056 201-287, W262F)
# [34] = molecular target: HOXA2 (Homo sapiens, UniProt O43364 129-215)
# [35] = molecular target: VAX1 (Homo sapiens, UniProt Q5SQQ9 86-172, K157R)
# [36] = molecular target: HOXA7 (Homo sapiens, UniProt P31268 116-202)
# [37] = molecular target: HOXB6 (Homo sapiens, UniProt P17509 132-218, K202E)
# [38] = molecular target: HOXA7 (Homo sapiens, UniProt P31268 116-202, W177C)
# [39] = molecular target: HOXB6 (Homo sapiens, UniProt P17509 132-218)
# HOXB6 (Homo sapiens, UniProt P17509 132-218), sequence (P17509 132-218): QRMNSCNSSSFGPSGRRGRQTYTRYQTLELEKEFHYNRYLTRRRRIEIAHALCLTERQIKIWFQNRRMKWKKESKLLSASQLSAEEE
# HOXB4 (Homo sapiens, UniProt P17483 148-234, V174I), sequence (P17483 148-234 V174I): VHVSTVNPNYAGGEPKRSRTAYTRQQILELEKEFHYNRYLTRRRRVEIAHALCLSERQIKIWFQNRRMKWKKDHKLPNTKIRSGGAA
# HOXB4 (Homo sapiens, UniProt P17483 148-234), sequence (P17483 148-234): as the sequence (P17483 148-234 V174I) above, with I27V counted along it
# HOXA4 (Homo sapiens, UniProt Q00056 201-287), sequence (Q00056 201-287): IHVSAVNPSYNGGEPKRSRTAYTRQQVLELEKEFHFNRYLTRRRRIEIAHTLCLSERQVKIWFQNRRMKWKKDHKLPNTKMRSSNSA
# HOXA2 (Homo sapiens, UniProt O43364 129-215, R185K), sequence (O43364 129-215 R185K): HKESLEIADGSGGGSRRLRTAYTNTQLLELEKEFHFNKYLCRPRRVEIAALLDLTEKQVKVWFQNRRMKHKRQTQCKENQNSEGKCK
# HOXA4 (Homo sapiens, UniProt Q00056 201-287, R217L), sequence (Q00056 201-287 R217L): as the sequence (Q00056 201-287) above, with R17L counted along it
# HOXA4 (Homo sapiens, UniProt Q00056 201-287, W262R), sequence (Q00056 201-287 W262R): as the sequence (Q00056 201-287) above, with W62R counted along it
# HOXA2 (Homo sapiens, UniProt O43364 129-215, R185T), sequence (O43364 129-215 R185T): as the sequence (O43364 129-215 R185K) above, with K57T counted along it
# HOXA2 (Homo sapiens, UniProt O43364 129-215), sequence (O43364 129-215): as the sequence (O43364 129-215 R185K) above, with K57R counted along it
# VAX1 (Homo sapiens, UniProt Q5SQQ9 86-172, K157R), sequence (Q5SQQ9 86-172 K157R): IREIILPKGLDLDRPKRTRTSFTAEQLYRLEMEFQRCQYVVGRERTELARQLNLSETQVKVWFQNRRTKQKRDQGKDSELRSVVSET
# HOXA2 (Homo sapiens, UniProt O43364 129-215, Y150S), sequence (O43364 129-215 Y150S): as the sequence (O43364 129-215 R185K) above, with Y22S, K57R counted along it
# HOXA4 (Homo sapiens, UniProt Q00056 201-287, W262F), sequence (Q00056 201-287 W262F): as the sequence (Q00056 201-287) above, with W62F counted along it
# VAX1 (Homo sapiens, UniProt Q5SQQ9 86-172, T142I), sequence (Q5SQQ9 86-172 T142I): as the sequence (Q5SQQ9 86-172 K157R) above, with T57I, R72K counted along it
# VAX1 (Homo sapiens, UniProt Q5SQQ9 86-172), sequence (Q5SQQ9 86-172): as the sequence (Q5SQQ9 86-172 K157R) above, with R72K counted along it
# HOXA7 (Homo sapiens, UniProt P31268 116-202), sequence (P31268 116-202): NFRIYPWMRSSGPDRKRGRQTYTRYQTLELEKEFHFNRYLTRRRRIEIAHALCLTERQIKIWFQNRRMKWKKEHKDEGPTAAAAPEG
# HOXD13 (Homo sapiens, UniProt P35453 263-343, T313R), sequence (P35453 263-343 T313R): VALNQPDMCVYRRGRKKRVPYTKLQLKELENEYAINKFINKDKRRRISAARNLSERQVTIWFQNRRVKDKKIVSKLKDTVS
# HOXB9 (Homo sapiens, UniProt P17482 171-250, T197M), sequence (P17482 171-250 T197M): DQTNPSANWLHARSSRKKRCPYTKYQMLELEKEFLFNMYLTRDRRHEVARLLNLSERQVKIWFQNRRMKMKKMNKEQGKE
# HOXA7 (Homo sapiens, UniProt P31268 116-202, W177C), sequence (P31268 116-202 W177C): as the sequence (P31268 116-202) above, with W62C counted along it
# HOXB9 (Homo sapiens, UniProt P17482 171-250, R186Q), sequence (P17482 171-250 R186Q): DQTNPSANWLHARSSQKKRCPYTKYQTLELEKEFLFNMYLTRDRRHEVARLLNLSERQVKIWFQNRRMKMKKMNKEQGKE
# HOXD13 (Homo sapiens, UniProt P35453 263-343, T313A), sequence (P35453 263-343 T313A): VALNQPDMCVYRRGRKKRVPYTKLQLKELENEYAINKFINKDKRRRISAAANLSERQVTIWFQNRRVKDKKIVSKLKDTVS
# HOXB6 (Homo sapiens, UniProt P17509 132-218, K202E), sequence (P17509 132-218 K202E): as the sequence (P17509 132-218) above, with K71E counted along it
# HOXB9 (Homo sapiens, UniProt P17482 171-250), sequence (P17482 171-250): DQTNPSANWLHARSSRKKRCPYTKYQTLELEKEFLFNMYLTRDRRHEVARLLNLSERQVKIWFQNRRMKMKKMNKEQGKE
# HOXD13 (Homo sapiens, UniProt P35453 263-343), sequence (P35453 263-343): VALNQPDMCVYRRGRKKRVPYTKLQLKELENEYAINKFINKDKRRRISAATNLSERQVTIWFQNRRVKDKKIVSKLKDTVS
sequence,measurement,setting,value
GCCGCTCC,binding signal,[1],"7.92 upbm affinity estimate (log intensity, higher = more binding, comparable within an allelic series)"
same,binding signal,[2],"9.16 upbm affinity estimate (log intensity, higher = more binding, comparable within an allelic series)"
same,binding signal,[3],"8.94 upbm affinity estimate (log intensity, higher = more binding, comparable within an allelic series)"
same,binding signal,[4],"9.15 upbm affinity estimate (log intensity, higher = more binding, comparable within an allelic series)"
same,binding signal,[5],"8.87 upbm affinity estimate (log intensity, higher = more binding, comparable within an allelic series)"
same,binding signal,[6],"9.07 upbm affinity estimate (log intensity, higher = more binding, comparable within an allelic series)"
same,binding signal,[7],"9.12 upbm affinity estimate (log intensity, higher = more binding, comparable within an allelic series)"
same,binding signal,[8],"8.99 upbm affinity estimate (log intensity, higher = more binding, comparable within an allelic series)"
same,binding signal,[9],"9.14 upbm affinity estimate (log intensity, higher = more binding, comparable within an allelic series)"
same,binding signal,[10],"9.17 upbm affinity estimate (log intensity, higher = more binding, comparable within an allelic series)"
same,binding signal,[11],"7.92 upbm affinity estimate (log intensity, higher = more binding, comparable within an allelic series)"
same,binding signal,[12],"9.38 upbm affinity estimate (log intensity, higher = more binding, comparable within an allelic series)"
same,binding signal,[13],"9.12 upbm affinity estimate (log intensity, higher = more binding, comparable within an allelic series)"
same,binding signal,[14],"9.56 upbm affinity estimate (log intensity, higher = more binding, comparable within an allelic series)"
same,binding signal,[15],"9.06 upbm affinity estimate (log intensity, higher = more binding, comparable within an allelic series)"
same,binding signal,[16],"9.12 upbm affinity estimate (log intensity, higher = more binding, comparable within an allelic series)"
same,binding signal,[17],"9.09 upbm affinity estimate (log intensity, higher = more binding, comparable within an allelic series)"
same,binding signal,[18],"9.61 upbm affinity estimate (log intensity, higher = more binding, comparable within an allelic series)"
CCTGACCC,binding signal,[1],"7.93 upbm affinity estimate (log intensity, higher = more binding, comparable within an allelic series)"
same,binding signal,[19],"8.77 upbm affinity estimate (log intensity, higher = more binding, comparable within an allelic series)"
same,binding signal,[20],"8.65 upbm affinity estimate (log intensity, higher = more binding, comparable within an allelic series)"
same,binding signal,[11],"7.87 upbm affinity estimate (log intensity, higher = more binding, comparable within an allelic series)"
same,binding signal,[21],"8.66 upbm affinity estimate (log intensity, higher = more binding, comparable within an allelic series)"
CTAATGAG,binding signal,[1],"13 upbm affinity estimate (log intensity, higher = more binding, comparable within an allelic series)"
same,binding signal,[22],"11.9 upbm affinity estimate (log intensity, higher = more binding, comparable within an allelic series)"
same,binding signal,[23],"10.5 upbm affinity estimate (log intensity, higher = more binding, comparable within an allelic series)"
same,binding signal,[24],"12.6 upbm affinity estimate (log intensity, higher = more binding, comparable within an allelic series)"
same,binding signal,[25],"12 upbm affinity estimate (log intensity, higher = more binding, comparable within an allelic series)"
same,binding signal,[26],"13.3 upbm affinity estimate (log intensity, higher = more binding, comparable within an allelic series)"
same,binding signal,[27],"11.8 upbm affinity estimate (log intensity, higher = more binding, comparable within an allelic series)"
same,binding signal,[11],"13.6 upbm affinity estimate (log intensity, higher = more binding, comparable within an allelic series)"
same,binding signal,[28],"13.6 upbm affinity estimate (log intensity, higher = more binding, comparable within an allelic series)"
same,binding signal,[29],"13.8 upbm affinity estimate (log intensity, higher = more binding, comparable within an allelic series)"
same,binding signal,[30],"13.6 upbm affinity estimate (log intensity, higher = more binding, comparable within an allelic series)"
same,binding signal,[31],"13.3 upbm affinity estimate (log intensity, higher = more binding, comparable within an allelic series)"
same,binding signal,[32],"10.6 upbm affinity estimate (log intensity, higher = more binding, comparable within an allelic series)"
same,binding signal,[33],"11.6 upbm affinity estimate (log intensity, higher = more binding, comparable within an allelic series)"
same,binding signal,[34],"12.8 upbm affinity estimate (log intensity, higher = more binding, comparable within an allelic series)"
same,binding signal,[35],"13.4 upbm affinity estimate (log intensity, higher = more binding, comparable within an allelic series)"
CTTAATGA,binding signal,[1],"13.3 upbm affinity estimate (log intensity, higher = more binding, comparable within an allelic series)"
same,binding signal,[22],"11.8 upbm affinity estimate (log intensity, higher = more binding, comparable within an allelic series)"
same,binding signal,[23],"10.7 upbm affinity estimate (log intensity, higher = more binding, comparable within an allelic series)"
same,binding signal,[36],"11.3 upbm affinity estimate (log intensity, higher = more binding, comparable within an allelic series)"
same,binding signal,[25],"11.7 upbm affinity estimate (log intensity, higher = more binding, comparable within an allelic series)"
same,binding signal,[37],"9.94 upbm affinity estimate (log intensity, higher = more binding, comparable within an allelic series)"
same,binding signal,[26],"12.8 upbm affinity estimate (log intensity, higher = more binding, comparable within an allelic series)"
same,binding signal,[27],"12.5 upbm affinity estimate (log intensity, higher = more binding, comparable within an allelic series)"
same,binding signal,[11],"13.9 upbm affinity estimate (log intensity, higher = more binding, comparable within an allelic series)"
same,binding signal,[28],"13.4 upbm affinity estimate (log intensity, higher = more binding, comparable within an allelic series)"
same,binding signal,[29],"14 upbm affinity estimate (log intensity, higher = more binding, comparable within an allelic series)"
same,binding signal,[30],"13.3 upbm affinity estimate (log intensity, higher = more binding, comparable within an allelic series)"
same,binding signal,[31],"13.1 upbm affinity estimate (log intensity, higher = more binding, comparable within an allelic series)"
same,binding signal,[32],"10.8 upbm affinity estimate (log intensity, higher = more binding, comparable within an allelic series)"
same,binding signal,[38],"8.84 upbm affinity estimate (log intensity, higher = more binding, comparable within an allelic series)"
same,binding signal,[33],"12.1 upbm affinity estimate (log intensity, higher = more binding, comparable within an allelic series)"
same,binding signal,[34],"12.7 upbm affinity estimate (log intensity, higher = more binding, comparable within an allelic series)"
same,binding signal,[35],"13.1 upbm affinity estimate (log intensity, higher = more binding, comparable within an allelic series)"
same,binding signal,[39],"11.6 upbm affinity estimate (log intensity, higher = more binding, comparable within an allelic series)"
